# Records with an inconclusive call do not appear. The source made the active and inactive calls. The calls were made as follows: active = hit-call score of the fitted dose curve at least 0.9, where 1 is the maximum; inconclusive = response in the unintended direction; inactive = score below 0.9.
# Assay: ATG_M_61_EcoTox2: Attagene TRANS-FACTORIAL EcoTox-2 HepG2 Assay for M61 Transcription Factor (Internal Marker)
# Procedure: ATG_EcoTox2 is a cell-based, multiplexed assay created by modifying the existing Attagene TRANS-FACTORIAL system to include a panel of nuclear receptors from some or all the following species: human (Homo sapiens), african clawed frog (Xenopus laevis), rainbow trout (Oncorhynchus mykiss), japanese medaka (Oryzias latipes), and zebrafish (Danio rerio). The ECOTOX2-FACTORIAL format uses HepG2, a human liver cell line, with measurements taken at 24 hours after chemical dosing in a 24-well plate. ATG_M_61_EcoTox2 is one of 29 assay components calculated in the ATG_EcoTox2 assay. It is designed to make measurements of mRNA induction, a form of inducible reporter, as detected with fluorescence intensity signals by Reverse transcription polymerase chain reaction (RT-PCR) and Capillary electrophoresis technology.The assay endpoint ATG_M_61_EcoTox2 was analyzed in the positive analysis fitting direction relative to DMSO as the negative control and baseline of activity. Using a type of inducible reporter, measures of mRNA for gain-of-signal activity can be used to understand the background control at the transcription factor-level as they relate to the gene. Furthermore, this assay endpoint can be referred to as a secondary readout, because this assay has produced multiple assay endpoints where this one serves a background control function. To generalize the intended target to other relatable targets, this assay endpoint is annotated to the background measurement intended target family, where the subfamily is internal marker.
# Human liver HepG2 cells are transiently transfected with multiple reporter transcription units (MRTUs) in 6-well plates using FuGene 6 reagent (Roche; 3 ml FuGene/1 mg DNA). The MRTU constructs are regulated by a cis-regulating element (promoter). Each RTU expresses a GAL4-UAS that regulates the transcription of a nearby target reporter gene sequence. A major difference between the CIS and TRANS system is that in CIS activities of endogenous TFs are measured, whereas the TRANS assay evaluates changes in activities of exogenous, chimeric NR-Gal4 proteins. […] At the end of 24 hour incubation, total RNA was isolated using TriZol reagent (Invitrogen). The isolated RNA is then reverse-transcribed using oligo(dT) primer and Mo-MLV reverse transcriptase (Invitrogen) with DNAse I (Ambion) treatment for 30 min. The one-tenth of the produced cDNA was amplified by PCR using Taq DNA polymerase (Invitrogen) and two reporter sequence-specific primers. […] The fragments were purified using Qiaquick PCR columns (Qiagen), analyzed on an ABI 3130xL genetic analyzer (Applied Biosystems) with peak positions identified by using a set of X-rhodamine (ROX)-labeled MapMarker1000 molecular weight standards (BioVentures). […]
row,Structure (SMILES),outcome
1,O=P(Oc1ccccc1)(Oc1ccccc1)Oc1ccccc1,inactive
2,O=C(O)C(F)(F)C(F)(F)C(F)(F)C(F)(F)C(F)(F)C(F)(F)C(F)(F)F,inactive
3,O=S(=O)(O)C(F)(F)C(F)(F)C(F)(F)C(F)(F)C(F)(F)C(F)(F)F,inactive
4,CCCCOCN(C(=O)CCl)c1c(CC)cccc1CC,inactive
